Measurements published in PubChem BioAssay (Tox21).
Records with an inconclusive call do not appear. Active and inactive are the calls of the source. Unless noted, calls follow the shape of the full dose curve.

What was measured:
[1] = biological target: Estrogen receptor (Homo sapiens) (UniProt P03372); assay: qHTS assay to identify small molecule agonists of the estrogen receptor alpha (ER-alpha) signaling pathway in the presence of an antagonist (AID 1259383); also: nearly all actives have a fitted effect of over 15% in size; also: potency is read from the fitted curve at half-maximal effect; as to activation: top concentration of the series differs between compounds
Sequence of Estrogen receptor (Homo sapiens) (P03372 whole entry, looked up): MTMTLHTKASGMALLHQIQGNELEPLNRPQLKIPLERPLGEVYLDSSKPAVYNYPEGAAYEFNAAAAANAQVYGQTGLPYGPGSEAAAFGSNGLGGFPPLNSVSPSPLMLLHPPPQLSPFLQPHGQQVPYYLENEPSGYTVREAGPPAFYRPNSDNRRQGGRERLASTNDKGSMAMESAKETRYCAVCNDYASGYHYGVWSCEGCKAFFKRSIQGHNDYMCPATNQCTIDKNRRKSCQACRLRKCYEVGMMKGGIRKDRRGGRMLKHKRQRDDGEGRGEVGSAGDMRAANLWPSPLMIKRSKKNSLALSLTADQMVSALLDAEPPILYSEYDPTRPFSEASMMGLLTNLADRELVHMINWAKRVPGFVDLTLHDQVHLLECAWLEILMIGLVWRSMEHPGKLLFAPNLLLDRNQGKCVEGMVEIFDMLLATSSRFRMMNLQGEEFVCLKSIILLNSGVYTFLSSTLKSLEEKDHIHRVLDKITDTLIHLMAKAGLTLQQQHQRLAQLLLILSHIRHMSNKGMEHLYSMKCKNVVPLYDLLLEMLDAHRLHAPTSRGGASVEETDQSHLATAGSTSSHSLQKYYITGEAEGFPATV
Outline: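 Agonist-mode confirmation run in the presence of 10.0nM (final) ICI-182,780 antagonist. The reporter was ERE-driven luciferase in VM7Luc4E2 cells, grown in charcoal-stripped serum. Cells were exposed to 15-concentration compound series for 22hr, then ONE-Glo luminescence was read.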

[2] = qHTS assay to identify small molecule agonists or antagonists of the thyroid stimulating hormone receptor (TSHR) signaling pathway - wild type cell line counter screen (AID 1259384)
Outline: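 Wild-type HEK293 cells were plated 18 h at 37 C/5% CO2, pin-dosed with compound plus Ro20-1724 medium, held 30 min at room temperature, then given cAMP-d2 and anti-cAMP-cryptate; fluorescence was read after 1 h. Fifteen concentrations, triplicate.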

[3] = biological target: Thyrotropin receptor (Homo sapiens) (UniProt P16473); assay: qHTS assay to identify small molecule antagonists of the thyroid stimulating hormone receptor (TSHR) signaling pathway (AID 1259385); also: nearly all actives have a fitted effect of over 20% in size
Sequence of Thyrotropin receptor (Homo sapiens) (P16473 whole entry, looked up): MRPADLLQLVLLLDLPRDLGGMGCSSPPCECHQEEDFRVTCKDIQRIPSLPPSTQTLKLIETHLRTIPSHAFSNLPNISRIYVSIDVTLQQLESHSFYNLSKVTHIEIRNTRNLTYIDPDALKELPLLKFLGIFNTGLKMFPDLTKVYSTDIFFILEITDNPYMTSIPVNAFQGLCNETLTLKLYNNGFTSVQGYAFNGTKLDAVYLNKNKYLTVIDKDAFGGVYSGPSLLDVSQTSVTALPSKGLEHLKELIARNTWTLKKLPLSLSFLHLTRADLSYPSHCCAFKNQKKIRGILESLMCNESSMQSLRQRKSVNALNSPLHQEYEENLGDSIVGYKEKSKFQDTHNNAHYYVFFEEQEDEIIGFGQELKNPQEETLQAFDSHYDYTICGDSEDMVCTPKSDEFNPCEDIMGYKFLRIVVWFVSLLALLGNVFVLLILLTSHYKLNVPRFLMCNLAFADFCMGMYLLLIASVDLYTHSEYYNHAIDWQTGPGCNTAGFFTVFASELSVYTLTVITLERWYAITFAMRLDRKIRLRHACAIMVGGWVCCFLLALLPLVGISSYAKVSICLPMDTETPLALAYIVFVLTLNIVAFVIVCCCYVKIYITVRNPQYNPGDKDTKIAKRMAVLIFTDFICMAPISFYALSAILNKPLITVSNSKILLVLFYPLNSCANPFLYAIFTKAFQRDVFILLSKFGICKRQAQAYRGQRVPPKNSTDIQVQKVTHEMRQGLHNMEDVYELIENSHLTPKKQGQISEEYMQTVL
Outline: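 TSHR-HEK293 cells were plated and held 18 h at 37C/5% CO2, then given compound plus Ro20-1724 and stimulated with TSH at 1.5 ng/mL final. After 30 min at room temperature, cAMP was detected with cAMP-d2/anti-cAMP-cryptate (1 h) by fluorescence.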

[4] = qHTS assay to identify small molecule agonists of the estrogen receptor alpha (ER-alpha) signaling pathway in the presence of an antagonist - cell viability counter screen (AID 1259386; active = well fitted curve in the direction sought with a large enough effect in the repeat runs; an effect the other way counts as inactive or inconclusive; also: series mostly up to about 92 µM; nearly all actives have a fitted effect of over 30% in size)
Outline: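 Compounds tested at 15 concentrations for 22 h at 37C alongside 10.0nM (final) ICI-182,780 antagonist, in VM7Luc4E2 cells grown in phenol red-free, charcoal-stripped medium. Viability read by CellTiter-Fluor fluorescence after 1 h reagent incubation.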

[5] = biological target: Progesterone receptor (Homo sapiens) (UniProt P06401); assay: qHTS assay to identify small molecule agonists of the progesterone receptor (PR) signaling pathway (AID 1346784); also: nearly all actives have a fitted effect of over 30% in size
Sequence of Progesterone receptor (Homo sapiens) (P06401 whole entry, looked up): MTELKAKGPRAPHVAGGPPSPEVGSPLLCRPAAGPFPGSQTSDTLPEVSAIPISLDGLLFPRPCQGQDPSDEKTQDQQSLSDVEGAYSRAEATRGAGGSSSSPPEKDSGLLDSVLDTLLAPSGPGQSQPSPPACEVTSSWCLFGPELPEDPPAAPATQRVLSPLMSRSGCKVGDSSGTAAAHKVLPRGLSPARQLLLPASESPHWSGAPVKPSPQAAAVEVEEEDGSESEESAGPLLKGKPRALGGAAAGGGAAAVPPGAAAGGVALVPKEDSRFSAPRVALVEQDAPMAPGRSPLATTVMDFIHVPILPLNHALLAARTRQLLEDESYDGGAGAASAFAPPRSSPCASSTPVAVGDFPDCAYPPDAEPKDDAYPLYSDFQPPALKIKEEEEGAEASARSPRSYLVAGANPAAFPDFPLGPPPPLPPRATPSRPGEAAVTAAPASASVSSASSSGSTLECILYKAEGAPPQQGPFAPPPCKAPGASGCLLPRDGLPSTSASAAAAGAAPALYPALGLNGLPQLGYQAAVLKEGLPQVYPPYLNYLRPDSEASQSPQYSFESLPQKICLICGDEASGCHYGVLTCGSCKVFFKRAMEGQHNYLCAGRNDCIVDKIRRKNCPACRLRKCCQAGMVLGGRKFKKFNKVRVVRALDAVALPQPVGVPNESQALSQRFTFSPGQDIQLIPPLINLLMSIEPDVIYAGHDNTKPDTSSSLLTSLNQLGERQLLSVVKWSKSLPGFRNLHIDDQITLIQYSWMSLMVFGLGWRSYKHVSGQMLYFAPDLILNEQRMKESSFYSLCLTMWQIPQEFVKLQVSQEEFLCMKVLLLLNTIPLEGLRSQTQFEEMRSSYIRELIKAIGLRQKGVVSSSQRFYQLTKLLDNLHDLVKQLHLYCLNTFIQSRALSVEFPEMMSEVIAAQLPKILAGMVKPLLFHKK
Outline: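 PR-UAS-bla HEK 293T cells (beta-lactamase reporter under UAS) in 2% charcoal-stripped FBS, dosed with 23 nL compound after 6 hr, incubated 16hr at 37C. LiveBLAzer B/G FRET substrate added, fluorescence read after 2 hours.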

[6] = biological target: Progesterone receptor (Homo sapiens) (UniProt P06401); assay: qHTS assay to identify small molecule antagonists of the progesterone receptor (PR) signaling pathway (AID 1346795; active = well fitted inhibition curve with a large enough effect in the signal ratio in the repeat runs, not every such curve was filed as active; the % refers to the signal ratio; also: potency is read from the fitted curve at half-maximal effect)
Outline: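 PR-UAS-bla HEK293T cells with beta-lactamase reporter under UAS control, in 2% charcoal-stripped FBS, treated with compounds plus 1 nM promegestone (R5020, final) for 16 hr at 37C. Read-out: FRET beta-lactamase substrate fluorescence after 2 hr at room temperature.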

[7] = qHTS assay to identify small molecule antagonists of the progesterone receptor (PR) signaling pathway - cell viability counter screen (AID 1346798; active = well fitted curve in the direction sought with a large enough effect in the repeat runs; an effect the other way counts as inactive or inconclusive; also: series mostly up to about 92 µM; nearly all actives have a fitted effect of over 50% in size)
Outline: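 PR-UAS-bla HEK293T cells, 3,000/well in 2% charcoal-stripped FBS medium, dosed with compounds plus R5020 agonist and incubated 16 h at 37C. Viability then measured in the same wells by CellTiter-Glo luminescence after 30 min at RT.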

[8] = qHTS assay to identify small molecule agonists of the progesterone receptor (PR) signaling pathway - cell viability counter screen (AID 1346799); also: nearly all actives have a fitted effect of over 45% in size
Outline: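 Counter screen in the PR-UAS-bla HEK293T wells (2% charcoal-stripped FBS, 16 h compound exposure at 37 C) after the bla read. CellTiter-Glo added, 30 min at room temperature, luminescence read as cell viability.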

[9] = qHTS assay to identify small molecule agonists of the TGF-beta/Smad signaling pathway - cell viability counter screen (AID 1346829; active = well fitted curve in the direction sought with a large enough effect in the repeat runs; an effect the other way counts as inactive or inconclusive; also: top concentration of the series differs between compounds; nearly all actives have a fitted effect of over 45% in size)
Outline: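 Luminescence from CellTiter-Glo, read after a 30 min room-temperature incubation, gives cell viability of SBE-bla HEK 293T cells treated 5 hr with compounds at 37 C.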

[10] = qHTS assay to identify small molecule antagonists of the TGF-beta/Smad signaling pathway - cell viability counter screen (AID 1346824; active = well fitted curve in the direction sought with a large enough effect in the repeat runs; an effect the other way counts as inactive or inconclusive; also: nearly all actives have a fitted effect of over 50% in size)
Outline: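 SBE-bla HEK 293T cells were plated overnight at 37 C, then given compounds in DMSO plus TGF-beta1 (added as 0.25 ng/mL solution) for 5 hr. After the bla read, CellTiter-Glo was added to the same wells and luminescence read after 30 min at room temperature.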
% is scaled to controls: 0 for no effect and ±100 for the full control effect.

CN(C)C(C)(C)CO
inactive: Potency [1] | outcome [2] | outcome [3] | outcome [4] | Potency [5] | Potency [6] | outcome [7] | outcome [8] | outcome [9]

CCCSSCCC
inactive: Potency [1] | outcome [2] | outcome [3] | outcome [4] | Potency [5] | outcome [7] | outcome [8] | outcome [10] | outcome [9]

CCCC(=O)OC/C=C(\C)CCC=C(C)C
inactive: Potency [1] | outcome [2] | outcome [3] | outcome [4] | Potency [5] | Potency [6] | outcome [7] | outcome [10] | outcome [9]

CCCCCCCCCCCCCCCCCC#N
inactive: Potency [1] | outcome [2] | outcome [3] | outcome [4] | Potency [5] | outcome [7] | outcome [8] | outcome [10] | outcome [9]

CC/C(C)=N\O[Si](C)(O/N=C(\C)CC)O/N=C(\C)CC
inactive: Potency [1] | outcome [2] | outcome [3] | outcome [4] | Potency [5] | outcome [7] | outcome [8] | outcome [10] | outcome [9]

O=C1c2ccccc2C(=O)c2cc(Cl)ccc21
inactive: activation [1] 1.09% [at 8.39 µM] | cAMP activity change [2] 2.64% [at 8.39 µM] | activity change, negative = inhibition [3] -1.43% [at 8.39 µM] | activity change, negative = cytotoxicity [4] 1.35% [at 8.39 µM] | activation [5] 2.34% [at 8.39 µM] | activity change, negative = inhibition [6] 1.29% [at 8.39 µM] | activity change, negative = cytotoxicity [7] -7.61% [at 8.39 µM] | activity change, negative = cytotoxicity [8] 13.3% [at 8.39 µM] | viability change, negative = cytotoxic [10] -4.61% [at 6.97 µM] | activity change, negative = cytotoxicity [9] 7.07% [at 6.97 µM]

CC(=O)Nc1ccc(OC(=O)c2ccccc2OC(C)=O)cc1
inactive: Potency [1] | outcome [2] | outcome [3] | outcome [4] | Potency [5] | Potency [6] | outcome [7] | outcome [8] | outcome [10] | outcome [9]

CCc1occc(=O)c1O
inactive: Potency [1] | outcome [2] | outcome [3] | outcome [4] | Potency [6] | outcome [7] | outcome [8] | outcome [10] | outcome [9]

CC(=O)CCC1=C(C)CCCC1(C)C
inactive: Potency [1] | outcome [2] | outcome [3] | outcome [4] | Potency [5] | outcome [7] | outcome [8] | outcome [10] | outcome [9]

CC(C)OC(=O)OCOP(=O)(CO[C@H](C)Cn1cnc2c(N)ncnc21)OCOC(=O)OC(C)C
inactive: Potency [1] | outcome [2] | outcome [3] | outcome [4] | Potency [5] | outcome [7] | outcome [10] | outcome [9]

CCC(C(=O)OCCN1CCOC(c2ccccc2)C1C)c1ccccc1 (stereo unspecified)
inactive: Potency [1] | outcome [2] | outcome [3] | outcome [4] | Potency [5] | outcome [10] | outcome [9]
active: Potency [6] 23.7 µM

Nc1nc(-c2ccccc2)c(Br)c(=O)[nH]1
inactive: Potency [1] | outcome [2] | outcome [3] | outcome [4] | Potency [5] | Potency [6] | outcome [8] | outcome [10] | outcome [9]

C=CCSSCCC
inactive: Potency [1] | outcome [2] | outcome [3] | outcome [4] | Potency [5] | outcome [7] | outcome [10] | outcome [9]

CC1(C)[C@H]2CC[C@](C)(C2)[C@H]1O
inactive: Potency [1] | outcome [2] | outcome [3] | outcome [4] | Potency [5] | outcome [7] | outcome [8] | outcome [10] | outcome [9]

COc1cc2c(cc1OC)CN(C(=O)[C@H](C)N[C@@H](CCc1ccccc1)C(=O)O)[C@H](C(=O)O)C2
inactive: Potency [1] | outcome [2] | outcome [3] | outcome [4] | Potency [5] | Potency [6] | outcome [7] | outcome [8] | outcome [10] | outcome [9]

CCCCOC(=O)C(C)O (stereo unspecified)
inactive: Potency [1] | outcome [2] | outcome [3] | outcome [4] | Potency [5] | outcome [7] | outcome [8] | outcome [10] | outcome [9]

CC(=O)CC(=O)OC(C)(C)C
inactive: Potency [1] | outcome [2] | outcome [3] | outcome [4] | Potency [5] | Potency [6] | outcome [7] | outcome [8] | outcome [10] | outcome [9]

O=C(O)[C@H](O)c1ccccc1
inactive: Potency [1] | outcome [2] | outcome [3] | outcome [4] | Potency [5] | outcome [7] | outcome [8] | outcome [10] | outcome [9]

Cc1ccc2c(c1)C(=O)c1ccccc1C2=O
active: Potency [1] 3.84 µM
inactive: outcome [2] | outcome [3] | outcome [4] | Potency [5] | Potency [6] | outcome [10] | outcome [9]

COc1nc(N)nc2nc[nH]c12
inactive: Potency [1] | outcome [2] | outcome [3] | outcome [4] | Potency [6] | outcome [7] | outcome [8] | outcome [10] | outcome [9]

CCCCCC(C)O (stereo unspecified)
inactive: Potency [1] | outcome [2] | outcome [3] | outcome [4] | Potency [5] | outcome [7] | outcome [8] | outcome [10] | outcome [9]

N[C@@H](CSCCCO)C(=O)O
inactive: activation [1] -1.71% [at 19 µM] | cAMP activity change [2] -1.7% [at 18.9 µM] | activity change, negative = inhibition [3] -0.731% [at 19 µM] | activity change, negative = cytotoxicity [4] -1.24% [at 19 µM] | activation [5] -0.517% [at 19 µM] | activity change, negative = inhibition [6] 8.75% [at 18.9 µM] | activity change, negative = cytotoxicity [7] -3.41% [at 18.9 µM] | activity change, negative = cytotoxicity [8] 4.73% [at 19 µM] | viability change, negative = cytotoxic [10] -0.153% [at 15.8 µM] | activity change, negative = cytotoxicity [9] 6.47% [at 15.8 µM]

CC1=C(C(=O)O)N2C(=O)[C@@H](NC(=O)[C@H](N)C3=CCC=CC3)[C@H]2SC1
inactive: Potency [1] | outcome [2] | outcome [3] | outcome [4] | Potency [5] | outcome [7] | outcome [8] | outcome [10] | outcome [9]

CC(S)C(C)S (stereo unspecified)
inactive: Potency [1] | outcome [2] | outcome [3] | outcome [4] | Potency [5] | outcome [7] | outcome [8] | outcome [9]

CC(C)c1ccc(C=O)cc1
inactive: Potency [1] | outcome [2] | outcome [3] | outcome [4] | Potency [5] | Potency [6] | outcome [7] | outcome [8] | outcome [10] | outcome [9]

C/C=C(\C)C(C)=O
inactive: Potency [1] | outcome [2] | outcome [3] | outcome [4] | Potency [5] | outcome [7] | outcome [8] | outcome [10] | outcome [9]

CCC(=O)c1c(O)cc(O)cc1O
inactive: Potency [1] | outcome [2] | outcome [3] | outcome [4] | Potency [5] | outcome [7] | outcome [8] | outcome [10] | outcome [9]

C=CC(=O)OCC1CCCO1 (stereo unspecified)
inactive: Potency [1] | outcome [2] | outcome [3] | outcome [4] | Potency [5] | outcome [7] | outcome [8] | outcome [10] | outcome [9]

CCC(C)OC(C)CC (stereo unspecified)
inactive: Potency [1] | outcome [2] | outcome [3] | outcome [4] | Potency [5] | outcome [7] | outcome [10] | outcome [9]

C=C(C)c1cccc(C(C)(C)N=C=O)c1
inactive: Potency [1] | outcome [2] | outcome [3] | outcome [4] | Potency [5] | outcome [7] | outcome [8] | outcome [10] | outcome [9]

C[Si]1(C)O[Si](C)(C)O[Si](C)(C)O[Si](C)(C)O[Si](C)(C)O1
inactive: Potency [1] | outcome [2] | outcome [3] | outcome [4] | outcome [8] | outcome [10] | outcome [9]

CCCCOCC(C)O (stereo unspecified)
inactive: Potency [1] | outcome [2] | outcome [3] | Potency [5] | Potency [6] | outcome [7] | outcome [8] | outcome [10] | outcome [9]

CCC[C@@H]1C[C@@H](C(=O)N[C@@H]([C@H]2O[C@H](SC)[C@H](O)[C@@H](O)[C@H]2O)[C@@H](C)O)N(C)C1
inactive: Potency [1] | outcome [2] | outcome [3] | outcome [4] | outcome [7] | outcome [10] | outcome [9]

OCCN1CCOCC1
inactive: Potency [1] | outcome [2] | outcome [3] | outcome [4] | outcome [7] | outcome [8] | outcome [10] | outcome [9]

CN1C[C@@H]2C[C@H]1CN2c1cc2c(cc1F)c(=O)c(C(=O)O)cn2C1CC1
inactive: activation [1] 0.617% [at 19 µM] | cAMP activity change [2] -2.22% [at 18.9 µM] | activity change, negative = inhibition [3] -7.57% [at 19 µM] | activity change, negative = cytotoxicity [4] -0.242% [at 19 µM] | activity change, negative = inhibition [6] 14.1% [at 18.9 µM] | activity change, negative = cytotoxicity [8] 18.9% [at 19 µM] | viability change, negative = cytotoxic [10] 1.45% [at 15.8 µM] | activity change, negative = cytotoxicity [9] 2.12% [at 15.8 µM]

O=C=NCC1CCCC(CN=C=O)C1 (stereo unspecified)
inactive: Potency [1] | outcome [2] | outcome [3] | outcome [4] | outcome [7] | outcome [8] | outcome [10] | outcome [9]

N#Cc1ccccc1O
inactive: Potency [1] | outcome [2] | outcome [3] | outcome [4] | Potency [6] | outcome [7] | outcome [8] | outcome [10] | outcome [9]
